# How the values were obtained:
# Format in all cases: functional
# [1] = target: Solute carrier family 2, facilitated glucose transporter member 1 (Homo sapiens) (UniProt P11166); test: ST_JUDE_LEISH: Cytotoxicity at 2uM final concentration against transgenic Leishmania Mexicana promastigotes LmGLUT1 that are glucose transport deficient and complemented with the human glucose transporter GLUT1. Activity is measured by DNA content using SYBR green in vitro
# [2] = target: Hexose transporter 1 (Plasmodium falciparum) (UniProt O97467); test: ST_JUDE_LEISH: Cytotoxicity at 2uM final concentration against transgenic Leishmania Mexicana promastigotes LmPfHT that are glucose transport deficient and complemented with the Plasmodium falciparum hexose transporter. Activity is measured by DNA content using SYBR green in vitro
# [3] = target: Glucose transporter (Leishmania mexicana) (UniProt O61059); test: ST_JUDE_LEISH: Cytotoxicity at 2uM final concentration against transgenic Leishmania Mexicana promastigotes LmGT2 that are glucose transport deficient and complemented with the L. Mexicana glucose transporter 2. Activity is measured by DNA content using SYBR green in vitro
# Chain of Solute carrier family 2, facilitated glucose transporter member 1 (Homo sapiens) (P11166 whole entry): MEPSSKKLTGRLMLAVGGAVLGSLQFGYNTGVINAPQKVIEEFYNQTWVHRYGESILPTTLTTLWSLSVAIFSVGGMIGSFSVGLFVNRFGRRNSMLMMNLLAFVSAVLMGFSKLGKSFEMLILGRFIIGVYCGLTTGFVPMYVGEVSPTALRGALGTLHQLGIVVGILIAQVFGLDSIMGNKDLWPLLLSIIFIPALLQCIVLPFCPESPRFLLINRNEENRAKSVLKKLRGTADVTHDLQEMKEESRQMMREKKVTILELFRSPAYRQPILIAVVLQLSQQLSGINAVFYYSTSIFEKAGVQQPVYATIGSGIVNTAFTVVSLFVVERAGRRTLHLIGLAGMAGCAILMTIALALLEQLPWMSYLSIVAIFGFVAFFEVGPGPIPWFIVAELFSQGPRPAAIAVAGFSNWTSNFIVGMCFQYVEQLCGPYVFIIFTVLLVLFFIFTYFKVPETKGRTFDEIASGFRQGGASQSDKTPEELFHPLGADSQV
smiles,measurement,setting,value
CCNc1cc(C(=O)N[C@@H](Cc2ccccc2)[C@H](O)CN[C@@H](C)c2cccc(OC)c2)cc(N2CCCC2=O)c1,inhibition,[1],3.36%
same,inhibition,[2],2.81%
same,inhibition,[3],3.09%
CC(=O)c1ccc2cc(C(=O)NC3CCC(CCN4CCc5ccc(-c6noc(C)n6)cc5CC4)CC3)[nH]c2c1 (stereo not drawn),inhibition,[1],-0.19%
same,inhibition,[2],-0.01%
same,inhibition,[3],-2.09%
CCc1cc(OC)ccc1C1CCN(CCCCNC(=O)c2ccc(NC(=O)c3ccc(Cl)cc3)cc2)CC1,inhibition,[1],3.47%
same,inhibition,[2],5.73%
same,inhibition,[3],-1.82%
N#Cc1cccc(C(=O)Nc2cccc(-c3ccc(C(=O)Nc4cccnc4)cc3)c2)c1,inhibition,[1],4.01%
same,inhibition,[2],2.59%
same,inhibition,[3],1.36%
Clc1ccc(Nc2nc(NCc3ccccc3)nc(N/N=C/c3ccccn3)n2)cc1,inhibition,[1],83.7%
same,inhibition,[2],83.5%
same,inhibition,[3],77.6%
CC(C)CN(C)c1ncnc2c1nc(-c1cncc(C#N)c1)n2CCNCc1ccccc1,inhibition,[1],3.34%
same,inhibition,[2],3.26%
same,inhibition,[3],4.39%
CCOc1ccc(Br)cc1/C=C/C(=O)Nc1ccc2c(c1)CCCN(C)C2,inhibition,[1],11.6%
same,inhibition,[2],10.4%
same,inhibition,[3],11.8%
COc1ccc(-c2nc3cc4ccccc4nc3[nH]2)c(OCC(O)CNC(C)C)c1 (stereo not drawn),inhibition,[1],-1.53%
same,inhibition,[2],1.33%
same,inhibition,[3],1.21%
O=C(NCc1cccc(F)c1)Nc1cccc(-c2ccc(-c3nc4cc(F)ccc4[nH]3)cc2)c1,inhibition,[1],2.2%
same,inhibition,[2],3.53%
same,inhibition,[3],6.86%
COc1ccc(N2CCN(CCCCNC(=O)c3ccc(NC(=O)c4ccc(C(F)(F)F)cc4)cc3)CC2)c(OC)c1,inhibition,[1],9%
same,inhibition,[2],8.75%
same,inhibition,[3],9.19%
COC(=O)c1cccc(N2CCN(CCCNC(=O)/C(=C/C=C/c3cc4cc(Cl)c(Cl)cc4[nH]3)OC)CC2)c1,inhibition,[1],2.24%
same,inhibition,[2],0.95%
same,inhibition,[3],-1.57%

# Source: ChEMBL document CHEMBL3433997, “St. Jude Leishmania screening dataset” (2016)
